The source of these data is PubChem BioAssay (NCATS).

Results filed as inconclusive are left out. Active and inactive are the calls of the source. The call rests on the fitted dose curve; in most records, active means well fitted curve in the direction sought with a large enough effect; inconclusive means small, poorly fitted or top-dose-only effect, or another doubt; inactive means no such curve, though single readings can be large; an effect the other way counts as inactive or inconclusive.

The target of assay [1] is Glutathione peroxidase 1 (Homo sapiens) (UniProt P07203). Briefly: Primary qHTS Assay for Inhibitors of Recombinant Selenoprotein Glutathione Peroxidase 1 (GPX1) (AID 1845191). Further: nearly all actives have a fitted effect of over 65% in size. As to conditions: recombinant GPX1, GR-coupled NADPH fluorescence, 15 min; series mostly up to 48.8 µM. Summed up:
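Recombinant GPX1 (10 nM final) was preincubated with compound for 30 min at room temperature, then reacted with 1 mM GSH, 0.5 mM CHP, 0.5 mM NADPH and 100 nM glutathione reductase; NADPH fluorescence (340/450 nm) was read at 0 and 15 min.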

Assay [2] has as its target Phospholipid hydroperoxide glutathione peroxidase GPX4 (Homo sapiens) (UniProt P36969). Briefly: Primary qHTS Assay for Inhibitors of Recombinant Selenoprotein Glutathione Peroxidase 4 (GPX4) (AID 1845192). Further: nearly all actives have a fitted effect of over 65% in size. The conditions noted are these: recombinant GPX4, GR-coupled NADPH fluorescence, 15 min; series mostly up to 50 µM. A digest of the protocol: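 GR-coupled readout: 100 nM GR, 1 mM GSH, 0.5 mM NADPH; NADPH fluorescence (ex 340/em 450 nm) read at t=0 and after 15 min RT. GPX4 200 nM, preincubated 30 min with compound; substrate 0.5 mM CHP.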

Assay [3] in a line: Primary fluorescence-based thiol-reactive (MSTI) qHTS assay for identification of artifact compounds. (AID 1845221). Further: nearly all actives have a fitted effect of over 65% in size. Further: potency means the concentration at half of the fitted maximal effect. As to conditions: MSTI thiol-reactivity probe, 1 h; series mostly up to 53.8 µM. A digest of the protocol:
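One-hour, room-temperature, dark incubation of compound with 4 uM MSTI in PBS (pH 7.4, 2% DMSO) precedes a fluorescence read at 525 nm excitation, 598 nm emission; Hill-equation fitting yields concentration-response values.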

Assay [4] deals with Luciferin 4-monooxygenase (Photinus pyralis) (UniProt P08659). The assay can be described thus: Primary firefly luciferase (FLuc) qHTS assay for identification of artifact compounds. (AID 1845220). Further: nearly all actives have a fitted effect of over 60% in size. The conditions noted are these: purified firefly luciferase, luminescence, 5 min; series mostly up to 54.1 µM. A digest of the protocol: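 Reaction readout was CCD-imaged luminescence, taken 5 min after adding 10 nM purified firefly enzyme to compound-treated wells holding 10 uM luciferin and ATP in pH 7.6 buffer.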

Assay [5] is described as follows: Primary redox qHTS assay for identification of artifact compounds. (AID 1845223). The conditions noted are these: Amplex Red/HRP redox cycling with DTT, fluorescence; series mostly up to 53.8 µM. A digest of the protocol:
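Amplex Red (25 uM) and HRP (250 mU/mL) in HBSS, with compounds for 15 min, then 250 uM DTT for 30 min, room temperature, dark. Fluorescence 525/598 nm read; normalized to DMSO and 10 uM DA3003; Hill fit.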

Sequence of Phospholipid hydroperoxide glutathione peroxidase GPX4 (Homo sapiens) (P36969 whole entry, looked up): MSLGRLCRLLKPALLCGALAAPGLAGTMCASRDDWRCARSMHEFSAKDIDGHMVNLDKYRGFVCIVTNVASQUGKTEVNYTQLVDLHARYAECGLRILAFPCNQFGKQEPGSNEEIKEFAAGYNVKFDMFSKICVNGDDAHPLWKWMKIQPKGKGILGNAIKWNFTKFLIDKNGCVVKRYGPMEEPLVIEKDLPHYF
Sequence of Glutathione peroxidase 1 (Homo sapiens) (P07203 whole entry, looked up): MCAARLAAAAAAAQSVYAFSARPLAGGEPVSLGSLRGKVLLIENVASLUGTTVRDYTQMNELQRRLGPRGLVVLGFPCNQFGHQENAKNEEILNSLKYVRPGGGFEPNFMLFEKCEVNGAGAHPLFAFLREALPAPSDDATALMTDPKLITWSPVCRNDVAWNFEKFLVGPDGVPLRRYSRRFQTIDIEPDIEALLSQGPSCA

Take `NS(=O)(=O)c1ccc(N2CCCCS2(=O)=O)cc1`: the Potency entry in assay [1] and in assay [2] was “inactive” each time.

Consider `CC(C)=CCC/C(C)=C/CC/C(C)=C/C(=O)OCC(=O)[C@@]1(O)CC[C@H]2[C@@H]3CCC4=CC(=O)C=C[C@]4(C)[C@H]3[C@@H](O)C[C@@]21C`, for which the Potency entry in assay [1] and in assay [2] was “inactive” throughout.

On to `CN(C(=O)C(Cl)Cl)c1ccc(OC(=O)c2ccco2)cc1`, for which the Potency result in assay [1] and in assay [2] was “inactive” each time.

Consider `C[C@]12CCC(=O)C=C1CC[C@@H]1[C@@H]2[C@@H](O)C[C@@]2(C)[C@H]1CC[C@]2(O)C(=O)COC(=O)CCC(=O)O`, for which the Potency result in assay [1] and in assay [2] was “inactive” in each case.

`Cc1c(C)c2c(c(C)c1OC(=O)CCC(=O)OCCO)CC[C@@](C)(CCC[C@H](C)CCC[C@H](C)CCCC(C)C)O2`: the Potency result in assay [1] and in assay [2] was “inactive” throughout.

As to `O=C1NC2CCCCN2C12CCN(CCCN1c3ccccc3CCc3ccc(Cl)cc31)CC2` (stereo unspecified), the Potency result in assay [1], in assay [2] and in assay [3] was “inactive” in each case.

On to `CCC1=C[C@@H]2CN(C1)Cc1c([nH]c3ccccc13)[C@@](C(=O)OC)(c1cc3c(cc1OC)N(C)[C@H]1[C@@](O)(C(=O)OC)[C@H](OC(C)=O)[C@]4(CC)C=CCN5CC[C@]31[C@@H]54)C2`, for which the Potency entry in assay [1] and in assay [2] was “inactive” in each case.

Turning to `OCCOCCN1CCN(C(c2ccccc2)c2ccc(Cl)cc2)CC1` (stereo unspecified), the Potency entry in assay [1] and in assay [2] was “inactive” throughout.

Regarding `COc1cc(NS(=O)(=O)c2ccc(N)cc2)nc(C)n1`, the Potency entry in assay [1], in assay [2], in assay [4] and in assay [3] was “inactive” in each case. Moreover, the result in assay [5] was inactive.

For the molecule `CCOC(=O)c1cc(=O)c2c(OCC(COc3cccc4oc(C(=O)OCC)cc(=O)c34)OC(=O)[C@@H](N)CCCCN)cccc2o1`, the Potency result in assay [1] and in assay [2] was “inactive” throughout.

With `O=C(O)CNC(=O)CNC(=O)CNC(=O)CSC(=O)c1ccccc1`, the Potency result in assay [1], in assay [2], in assay [4] and in assay [3] was “inactive” throughout. Further, the call in assay [5] was inactive.

Take `CC(CC(C#N)(c1ccccc1)C(C)C)N(C)C` (stereo unspecified): the Potency result in assay [1] and in assay [2] was “inactive” throughout.

For the molecule `CCc1cc(S(=O)(=O)O)c2cc(C(C)C)cccc1-2`, the Potency entry in assay [1], in assay [2] and in assay [4] was “inactive” each time. For the same molecule, the Potency in assay [3] was 844 nM (active). The call in assay [5] was inactive.
